Results from PubChem BioAssay.

Test: compound effects on differentiated 3T3-L1 adipocyte viability – cell-based, 3T3-L1 adipocytes, calcein-AM fluorescence, 48 h, basal, profiling panel (AID 1163); note: test concentration not given here
Details: 3T3-L1 adipocytes viability, higher = more signal

SMILES | z-score
COc1ccc(C#Cc2ccc3c(c2)[C@]2(C(=O)N3)[C@H](c3ccccc3OCCO)N3[C@H](c4ccccc4)[C@H](c4ccccc4)OC(=O)[C@H]3[C@@H]2C(=O)Nc2nc3ccccc3s2)cc1 | 0.453
COCCCNC(=O)[C@@]1(C)c2ccccc2C(=O)N(C(C)C)[C@H]1c1ccc(CO)cc1 | -0.208
COc1cc2c(cc1OC)CN(C(=O)[C@@H]1[C@H]3C(=O)O[C@H](c4ccccc4)[C@H](c4ccccc4)N3[C@H](c3ccc(O)cc3)[C@@]13C(=O)Nc1ccccc13)CC2 | 1.45
COc1cccc(-c2cccc(=O)o2)c1 | -0.458
COCCOC(=O)N1C(=O)[C@@]2(c3ccccc31)[C@H](c1ccc(O)cc1)N1[C@H](c3ccccc3)[C@H](c3ccccc3)OC(=O)[C@H]1[C@@H]2C(=O)Nc1nc2ccccc2s1 | 0.267
O=C1O[C@@H](c2ccccc2)[C@@H](c2ccccc2)N2[C@@H](c3ccccc3OCCO)[C@]3(C(=O)Nc4ccccc43)[C@@H](C(=O)Nc3nc4ccccc4s3)[C@H]12 | 1.18
CCCC[C@H]1OB(O)C[C@H]2C1=C(COC)Cn1c(=O)n(-c3ccccc3)c(=O)n12 | -0.21
C=C(COC)C(=O)CC[C@@H](OC(C)=O)c1ccc(CO)o1 | 0.186
O=C1C[C@@](C(=O)NCC(F)(F)F)(c2ccc([N+](=O)[O-])cc2)[C@@H](c2ccc(CO)cc2I)N1C1CCCCC1 | 0.665
COCCOC(=O)N1C(=O)[C@@]2(c3cc(C#CCC(C(=O)OC)C(=O)OC)ccc31)[C@H](C(=O)Nc1nc3ccccc3s1)[C@H]1C(=O)O[C@H](c3ccccc3)[C@H](c3ccccc3)N1[C@@H]2c1ccccc1OCCO | 0.6
